# The full list was thinned out, with hits kept by preference.
# Pf Dd2 inh: inhibitors of Plasmodium falciparum Dd2 growth. P. falciparum Dd2 growth, SYBR Green, 72 h. 4.3% of 120,000 active. Potency, µM (highest dose often 28.9 µM), for inactives: top-dose activity, negative = inhibition, actives largely listed as inhibitors; active = well fitted inhibition curve with a large enough effect;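 also: plate controls were DMSO vehicle for no effect and reference drug for full effect; nearly all actives have a fitted effect of over 65% in size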
#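 Infected erythrocytes (Dd2, 0.3% parasitemia, 2.5% hematocrit final) are added to compound in RPMI-1640/Albumax II medium, grown 72 h at 37C in low oxygen, then lysed with saponin/Triton-X containing SYBR Green and read by fluorescence.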
# The depositor's hits bear a star; i = inactive; [ ] = another dose, or the depositor's remark. Potency is read from the fitted curve at half-maximal effect.
SMILES,Pf Dd2 inh
O=[S+]1([O-])NCC2(CCN(Cc3ccccc3)C2)Nc2ccccc21 (centres undefined),i
Cc1cn2nc(C(=O)N3CCC(NC(=O)c4cccc(C#N)c4)CC3)cc2c(=O)[nH]1,2.8µM*
COc1cccc(CN2CCN3C(=O)N(Cc4ccccn4)C[C@H]3C2)c1,-4%[44.1 µM]
O=C(CSc1nc(-c2ccc(Cl)cc2)nc2c1Cc1ccccc1O2)N1CCCCC1,33%
Cc1cc(C)c([S+](=O)([O-])c2nnn3c2nc(N2CCC(F)CC2)c2ccccc23)c(C)c1,11µM*
CCc1nc2c(c(-c3ccc(OC)cc3)n1)CCN(Cc1ccc(C(F)(F)F)cc1)CC2,11µM*
COc1ccc(C(=O)N2CCc3ccc(C(=O)NCc4cccs4)cc32)cc1,-18%
O=C(N[C@@H]1CN(C(=O)Nc2ccccc2)CCC[C@H]1O)c1ccc(OCCN2CCCC2)cc1,-24%
COc1cccc(CNC(=O)CC2=C3CCCCC3NC2=O)c1OC (centres undefined),-13%
Cc1ccncc1C(=O)N1CCC(N2CC(OCC3CC3)C23CCCCC3)CC1 (centres undefined),-18%
COc1ccc(NC(=O)c2c(NC(=O)c3ccc(Br)cc3)sc3c2CCCC3)cc1,-9%
CCOC(=O)c1c(NC(=O)COc2cccc(C)c2C)sc2c1CCCCC2,69%
COc1ccc(CC(=O)Nc2nc3c(s2)CC(C(C)(C)C)CC3)cc1 (centres undefined),-28%
COc1ccc(-c2cc3ccc(O)c(CN4CCC(C)CC4)c3oc2=O)cc1OC,2.5µM*
COc1cccc(N2C(=O)NC(=NC3CCCCC3)C23CCN(C(=O)OCc2ccccc2)C3)c1 (centres undefined),i
Cc1cc(C)c2oc(-c3ccc(NC(=O)c4cc(Br)ccc4Cl)cc3)nc2c1,10µM*
CS(=O)(=O)c1ccc(CN2CCOC[C@H]2c2ncc(-c3ccc(Cl)s3)[nH]2)cc1,i
COc1ccc(NC(=O)Cn2c(=O)n(-c3ccccc3)c(=O)c3c4c(sc32)CCCC4)c(OC)c1,26%
CC(NC(=O)CCc1ccccc1)C(=O)N1CCN(c2ccccn2)CC1 (centres undefined),-3%
CS(=O)(=O)N(Cc1cccnc1)C1CN(C(=O)Cc2c[nH]c3ccccc23)C1,-2%
CCN1CCN(CCCNC(=O)CN2CC3CC(C2)[C@H]2CCCC(=O)N2C3)CC1 (some centres undefined),-22%
CCOC(=O)c1[nH]c(C)c(CCC(=O)N2CCN(c3cc(C)ccc3C)CC2)c1C,0.63µM*
CCC(C(=O)Nc1cc(-c2nc3cccnc3s2)ccc1C)c1ccccc1 (centres undefined),10µM*
COc1ccc(C(=O)N2CCCC(c3nc(-c4cccnc4)no3)CCNC(=O)CC2)c(OC)c1 (centres undefined),i
O=C(Nc1ccc([C@H]2OCC(=O)N(CC3CCCCC3)[C@@H]2CO)cc1)c1ccccn1,11µM*
SMILES,Pf Dd2 inh
COc1ccc(CNC(=O)CC[C@@H]2CNC(=O)[C@@H]3C[C@H](NCc4ccccn4)CN23)cc1,17%
O=C(NC(c1ccccc1)c1ccccc1)c1cnc2c(c1)N([S+](=O)([O-])c1cccnc1)CCC2,36%
Cn1nc(C2CCN(S(=O)(=O)c3ccc4c(c3)CCCC4)CC2)n(C2CCCC2)c1=O,-9%
COc1cccc(-c2cc(C3CCN(S(=O)(=O)c4ccc(F)cc4F)CC3)[nH]n2)c1,7.1µM*
O=c1[nH]c(C2CCN(CC3CCCC3)CC2)nc2ccc(F)cc12,-6%
COc1ccc(-c2nc(Cn3c(-c4ccc(F)cc4)nc(C)c(CCO)c3=O)c(C)o2)cc1,-13%
Cc1noc(C)c1-c1cc2c(c(-c3ccccc3F)c1)C(=O)N(C)C2,-17%[44.1 µM]
COc1ccc2[nH]c(C(=O)NCC(=O)N3CCCCCCNC(=O)CC3c3ccccc3)cc2c1 (centres undefined),5µM*
COc1ccc2c(=O)n(CC(=O)N3CCCOCC3)ccc2c1OC,-18%
COc1ccc2nc(N(Cc3cccnc3)C(=O)COc3ccccc3)sc2c1,16%
O=C1CCC(C(=O)N2CCN(Cc3ccc(F)cc3)CC(O)C2)=NN1 (centres undefined),2%
CCC1CCCCN1CCCNC(=O)c1ccc2c(c1)N(Cc1ccc(Cl)cc1)C(=O)c1ccccc1S2(=O)=O (centres undefined),4µM*
Cc1ccc(-c2nnn3c2nc(N2CCC(C)CC2)c2ccccc23)cc1,-11%
c1ccc(-c2nc(-c3cnccn3)no2)c(OC2CNC2)c1,-16%
O=C(c1cn(-c2ccccc2)nn1)N1CCOC(c2ccc(F)cc2)C1 (centres undefined),-11%
CNC(=O)C1(C)CN(Cc2ccccc2)Cc2ccc(Nc3ccccc3)nc21 (centres undefined),10µM*
O=C(c1ccccc1F)N1CCCC(Cc2nc(C3CCOCC3)no2)C1 (centres undefined),-7%
CCOC(=O)c1[nH]c(C)c(CCC(=O)N2CCN(c3cc(Cl)ccc3C)CC2)c1C,0.56µM*
Cc1ccc2nc(C3CCN(Cc4cccs4)CC3)[nH]c(=O)c2c1,-1%[44.1 µM]
CC(C)(C)N1CC(c2nc(-c3ccc4nc[nH]c4c3)no2)CC1=O (centres undefined),-11%
O=C1NCCCC12CCN(Cc1cccc(C(F)(F)F)c1F)C2 (centres undefined),-20%
CC1CCN(C(=O)c2ccc3c(c2)C(O)CCCCCN3C)CC1 (centres undefined),i
FC(F)(F)c1ccc2nc([C@H]3CCN(Cc4ncc[nH]4)C3)[nH]c2c1,i
O=C(Cn1c(SCc2cccc(F)c2)nc2ccncc21)Nc1ccc(Cl)cc1F,28%
CCOC(=O)C1(Cc2ccccc2F)CCCN(C(=O)c2cccc(-n3cccn3)c2)C1 (centres undefined),i
SMILES,Pf Dd2 inh
CC1(C)[C@H](Cc2cc(COc3ccccc3)on2)C[C@@H]1NC(=O)C1CCC1,11µM*
COc1ccc(-c2cc(N3CCN(C(=O)c4cc5ccccc5[nH]4)CC3)n[nH]2)cc1,-17%
COc1ccc(OCC2CCCN(C(=O)c3cn(C4CCCCC4)nn3)C2)cc1 (centres undefined),-16%
COc1ccccc1-c1ccc(CN2CC3CCC(C2)N3c2ccc(C(F)(F)F)cc2)cc1,-24%
COc1cccc(C(=O)Nc2cccc(-c3nnc4n3CCCC4)c2)c1,5.6µM*
Cn1cnc(S(=O)(=O)N2CCC(N3C(=O)C4(CCCCC4)C3c3ccncc3)CC2)c1 (centres undefined),-16%
O=C(c1cccc(O)c1)N1CCC(CO)(CN2CCCC2)CC1,-1%
CN1CCC(Nc2ccc3c(n2)CN(Cc2ccc(C(F)(F)F)cc2)C(=O)CO3)CC1,-9%[44.1 µM]
CNC(=O)[C@@H]1CN(C(=O)c2ccc(F)cc2Cl)C[C@H]1COC,10%
CCN(Cc1noc(C2CCC2)n1)C(=O)C1CCN(c2ccccc2)C1=O (centres undefined),-7%
CCc1cccc(NC(=O)Cn2c(Nc3cc(C)cc(C)c3)nc(C)cc2=O)c1,-10%
COc1ccc(N2Cc3c(NC4CCCC4)ncnc3N(C)CC2=O)cc1,-1%
Cc1ccc(CNC(=O)c2cc3sccc3n2Cc2ccc(Cl)cc2)cc1,i
C=CCc1cc(-c2c(-c3ccccc3)ncn2CCOCCO)cc(OC)c1O,6.3µM*
COCCN1CCC2(CCC1=O)CN(CCC(=O)N1CCCC1)CCN2C (centres undefined),-2%
Cc1ccc(NS(=O)(=O)c2cc(Br)cc3c2N(C(=O)C2CC2)CC3)cc1C,-24%
CC1=C[C@@H](CNC(=O)c2cccnc2)[C@H](C(C)C)C[C@H]1CC(=O)NC1CCCC1,i
CN(Cc1ccc2c(c1)OCO2)Cc1cc2n(n1)CCNC2,0%
CCCCN1C(=O)[C@@H]2C[C@@H](O)CN2C2(CN(C3CCN(C(C)=O)CC3)C2)C1=O,11%[44.1 µM]
CCN(CC)C(=O)c1sc2c(c1C)c(=O)n(-c1ccc(C)c(C)c1)c(=O)n2Cc1cccc(Cl)c1,-6%

# Bioassay records: PubChem, National Center for Advancing Translational Sciences (NCATS)
